Test results taken from PubChem BioAssay (NCI).
Compounds without any hit were thinned out: in the full panel of roughly 83,000, 20% have a hit.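 Note: values are percent growth. 100 is the growth of untreated cells, values between 100 and 0 indicate rising inhibition; between -100 and 0 indicates cell death.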 Values without a mark were called inactive. The source made the active and inactive calls. Rule for the calls: active = growth percent below 10; inactive = the rest.

Columns and labels:
Test in all cases: NCI-60 one-dose screen, 48 h (100 = growth as untreated, 0 = no growth, -100 = all killed)
Conditions in all cases: 10 µM unless noted
[1] = test system: NCI-H23 lung
[2] = test system: NCI-H226 lung
[3] = test system: NCI-H322M lung
[4] = test system: HOP-62 NSCLC
[5] = test system: NCI-H460 lung
[6] = test system: HOP-92 NSCLC
[7] = test system: NCI-H522 lung
[8] = test system: A549/ATCC NSCLC
[9] = test system: 786-0 renal
[10] = test system: COLO 205 colon

SMILES | growth [1] | growth [2] | growth [3] | growth [4] | growth [5] | growth [6] | growth [7] | growth [8] | growth [9] | growth [10]
CC1CN=C(c2cccc(-c3ccc(-c4ccccc4)o3)c2)N1 (stereo not given) | 27.6% | 30% | 4.39% (active) | 39.9% | -25.5% (active) | -13.1% (active) | -64.5% (active) | 12.2% | -43.6% (active) | -82.6% (active)
COc1ccc(-c2nnc(SCC(=O)Nc3ccc(/C(C)=N\O)cc3)n2-c2ccccc2)cc1OC | 68.8% | 81.9% | 75.7% | -26.4% (active) | 102% | -8.56% (active) | 35.3% | 70.7% | 64.5% | 99.1%
COc1cc2oc(-c3cccc(NC(=O)c4ccc5c(c4)OCO5)c3)cc(=O)c2c(OC)c1OC | 52.9% | 65.7% | 43.5% | 54.4% | 27.2% | -6.11% (active) | 36.7% | 51.3% | 19.5% | 68.1%
Cc1ccc(N=Nc2c(N)nn(-c3ccccc3)c2N)cc1 | 6.74% (active) | 76% | 32.7% | 64% | 9.76% (active) | 86.2% | -11% (active) | 29.3% | 63.7% | 16.9%
CC(C)(C)C(=O)/C=C/c1ccc([N+](=O)[O-])cc1 | 85.7% | 69.6% | 103% | 103% | 97.9% | 67.5% | 40% | 66.8% | 97.5% | 82.5%
CCOC(=O)c1c(-c2ccccc2)n2c(=O)cc(C)c3c(O)c(O)cc1c32 | 66.2% | 84.6% | 50.3% | 39.4% | 20.3% | 47% | 66.2% | 43.1% | 62.7% | 86.9%
Cn1ccnc1C(=O)/C=C/c1ccc(C(=O)Nc2ccc(F)cc2)cc1 | 15.9% | 13.8% | 11% | 5.2% (active) | -44.5% (active) | 11.1% | 7.55% (active) | 10.8% | -35.2% (active) | 25.8%
CC(/C=C1\SC(=S)N(CC(=O)NC(Cc2c[nH]c3ccccc23)C(=O)O)C1=O)=C\c1ccccc1 (stereo not given) | 99.9% | 102% | 102% | 96.3% | 103% | 106% | 93.3% | 103% | 102% | 116%
NC(=O)OCCn1cc(-c2nc(-c3c[nH]c4ncccc34)cs2)c2ccccc21 | 63.3% | 53% | 65.9% | 39.2% | 17.8% | 49.1% | 5.49% (active) | 36.9% | 42.9% | 4.32% (active)
O=C1Nc2ccccc2C2c3cccn3-c3ccccc3N12 (stereo not given) | 81% | 89.5% | 83% | 58.2% | 88.9% | 57.8% | 8.49% (active) | 61.7% | 87.8% | 60.5%
O=c1[nH]c(-c2ccc(Cl)cc2)cn1-c1ccc(-n2cc(-c3ccc(Cl)cc3)[nH]c2=O)cc1 | 95.9% | 91.1% | 115% | 99.8% | 115% | 99.1% | 112% | 93.4% | 96.4% | 111%
CCOC(=O)CSc1nc2sc3c(c2c(=O)n1-c1ccc([N+](=O)[O-])cc1)CCCCC3 | 74.5% | 98.8% | 77.2% | 47.7% | 48.1% | 80.3% | 68.8% | 66.1% | 71.3% | 82.8%
O=C(/C=C/c1ccccc1)Nc1ncc(Cc2ccccc2)s1 | 24.8% | 60.3% | 31.4% | 13.7% | 2.22% (active) | 85.7% | -4.58% (active) | 22.1% | 24.5% | 8.42% (active)
C#Cc1cccc(Nc2nc3ccc([N+](=O)[O-])cc3nc2Nc2cccc(C#C)c2)c1 | -54.6% (active) | -42.3% (active) | 1.22% (active) | -94.7% (active) | -57.6% (active) | -24.9% (active) | -64% (active) | -45.7% (active) | -56.7% (active) | -87.3% (active)
Cc1ccc(-c2cc(C(=O)N3N=C(c4ccc(N)cc4)CC3c3ccc(Cl)cc3)c3ccccc3n2)cc1 (stereo not given) | 49.4% | 72.1% | 48.3% | 33.9% | 12.9% | 41.2% | -2.26% (active) | 21.4% | 24.3% | 2.01% (active)
Nc1c(C(=O)Nc2cccc3ncccc23)sc2nc3c(cc12)C(=O)CCC3 | 53.8% | 62.2% | 62.2% | 39% | 19.9% | 41.8% | 11.1% | 49.6% | 56.5% | 45.9%
CC(C)[C@@]12C[C@@H](OC(=O)COC(=O)c3ccccc3)[C@@](C)(O1)[C@@H]1CC[C@@H](C)[C@H]1[C@@H]2OC(=O)/C=C/c1ccccc1 | 90.1% | 64.4% | 87% | 89.5% | 95.3% | 76.9% | 80.9% | 80.9% | 68.7% | 108%
N#Cc1c(-c2ccccc2)nc2c(c(-c3ccccc3)nn2-c2ccccc2)c1-c1ccc(N2CCOCC2)cc1 | 96.9% | 92.7% | 92.3% | 95.3% | 92.5% | 85.8% | 92% | 77.2% | 86.3% | 79.6%
COC(=O)Cc1nc(C#N)c(N(C)C)o1 | 95.4% | 96.3% | 97.2% | 96.7% | 101% | 95.9% | 90.3% | 95.8% | 97.6% | 104%
N/C(=N\c1nc2ccccc2s1)NC(=NC1CCCCC1)NC1CCCCC1 | 30.6% | 77.1% | 40.4% | 67.7% | -44.4% (active) | -1.22% (active) | 14% | 45.9% | 25.1% | -44.9% (active)
Oc1c(Cl)cc(Cl)c2ccc(Cn3cc(-c4cccc(C(F)(F)F)c4)nn3)nc12 | 90% | 90.1% | 102% | 97.5% | 101% | 55.8% | -3.26% (active) | 97.9% | 95.6% | 92.9%
CCOC(=O)NN1CC(O)=C(c2nc(-c3ccc(Br)cc3)cs2)C1=N | 101% | 105% | 112% | 106% | 111% | 97.3% | 92.1% | 88.1% | 111% | 112%
CCN(CC)CCN(CCN(CC)CC)c1ccccc1 | 93% | 94.6% | 103% | 98.5% | 107% | 67.3% | 79% | 93.1% | 67.4% | 97.8%
COc1ccc(/C=C/C(=O)c2ccc(Nc3nc(Nc4ccc(F)cc4)nc(Nc4ccc(Cl)cc4)n3)cc2)cc1 | 93.3% | 122% | 152% | 112% | 94.2% | 44.7% | 61.9% | 90.5% | 92.6% | 96%
Fc1ccc(CNc2c3ccccc3nc3ccccc23)cc1 | 31.6% | 51.8% | 38.5% | 43% | 8.85% (active) | 17.2% | 52.4% | 23.7% | 27.6% | 7.53% (active)
Oc1c(CN2CCCC2)cc(COCc2ccccc2)c2cccnc12 | 31.3% | 18.1% | 16.7% | 1.77% (active) | 3.04% (active) | 14.7% | -2.04% (active) | 8.85% (active) | 5.96% (active) | 71.4%
